In ChEMBL document CHEMBL3433997, “St. Jude Leishmania screening dataset” (2016):

Experiments:
Assay type in all cases: functional
[1] = biological target: Solute carrier family 2, facilitated glucose transporter member 1 (Homo sapiens) (UniProt P11166); test: ST_JUDE_LEISH: Cytotoxicity at 2uM final concentration against transgenic Leishmania Mexicana promastigotes LmGLUT1 that are glucose transport deficient and complemented with the human glucose transporter GLUT1. Activity is measured by DNA content using SYBR green in vitro
Solute carrier family 2, facilitated glucose transporter member 1 (Homo sapiens), sequence (P11166 whole entry): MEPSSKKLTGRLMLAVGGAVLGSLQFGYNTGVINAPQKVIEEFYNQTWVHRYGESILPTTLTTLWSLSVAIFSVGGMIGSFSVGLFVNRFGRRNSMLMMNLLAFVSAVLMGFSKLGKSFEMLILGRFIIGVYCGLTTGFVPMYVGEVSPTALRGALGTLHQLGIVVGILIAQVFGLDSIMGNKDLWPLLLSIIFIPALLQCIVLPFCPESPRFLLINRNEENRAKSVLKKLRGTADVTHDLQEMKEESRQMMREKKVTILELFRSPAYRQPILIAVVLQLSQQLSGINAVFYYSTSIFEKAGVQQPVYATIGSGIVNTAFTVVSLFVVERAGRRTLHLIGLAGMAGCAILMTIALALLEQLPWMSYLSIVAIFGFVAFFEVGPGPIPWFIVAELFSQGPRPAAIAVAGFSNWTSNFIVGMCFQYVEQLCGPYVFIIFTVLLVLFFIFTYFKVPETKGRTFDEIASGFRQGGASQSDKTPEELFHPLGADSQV

[2] = biological target: Hexose transporter 1 (Plasmodium falciparum) (UniProt O97467); test: ST_JUDE_LEISH: Cytotoxicity at 2uM final concentration against transgenic Leishmania Mexicana promastigotes LmPfHT that are glucose transport deficient and complemented with the Plasmodium falciparum hexose transporter. Activity is measured by DNA content using SYBR green in vitro
[3] = biological target: Glucose transporter (Leishmania mexicana) (UniProt O61059); test: ST_JUDE_LEISH: Cytotoxicity at 2uM final concentration against transgenic Leishmania Mexicana promastigotes LmGT2 that are glucose transport deficient and complemented with the L. Mexicana glucose transporter 2. Activity is measured by DNA content using SYBR green in vitro

| SMILES | inhibition [1] | inhibition [2] | inhibition [3] |
| --- | --- | --- | --- |
| CCCCNC(=O)c1[nH]c2c(NC(=O)COc3ccccc3)cccc2c1-c1cccc(NC(=O)C(N)CO)c1 (configuration not stated) | 10.1% | 9.02% | 7.27% |
| CCC(C)NC(=O)CN1CN(c2ccccc2)C2(CCN(C(=O)c3ccc(-c4ccccc4)cc3)CC2)C1=O (configuration not stated) | 8.23% | 11.5% | 7.73% |
| Cc1cccc(CCNC(=O)c2cc(Br)cc(N3CCN(c4ccncc4)CC3)c2)c1 | 0.72% | 2.44% | 1.78% |
| COc1cc2c(cc1N1CC(C)NC(C)C1)N(C(=O)c1ccc(-c3ccc(-c4ncc[nH]4)cc3C)cc1)CC2 (configuration not stated) | 2.21% | 1.1% | 3.39% |
| COc1ccc(NC(=O)[C@H](Cc2ccccc2)Nc2cc(C)nc(NCCc3cccs3)n2)cc1 | 2.27% | 2.32% | -0.24% |
| Cc1ccc(Nc2nc(NN=Cc3ccc(-c4ccc([N+](=O)[O-])cc4)o3)nc(N3CCOCC3)n2)cc1Cl | -1.18% | -1.96% | -0.54% |
| N=C(N)NC(=O)Nc1cc(Cl)c(Cl)c(Cl)c1 | 2.56% | 4% | 2.18% |
| CCc1nc(N)nc(N)c1-c1ccc(C(C)C)cc1 | 2.65% | 2.31% | 2.86% |
| N=C(N)Nc1ccc(NC(=O)Nc2ccc(NC(=N)N)cc2)cc1 | 0.9% | 0.77% | 0.04% |
| CCC(C)NC(=O)CN1CN(c2ccccc2)C2(CCN(C(=O)c3ccc4ccccc4c3)CC2)C1=O (configuration not stated) | 0.98% | -0.53% | -0.96% |
| Cc1cc(O)nc(NC(=N)NOCc2ccccc2)n1 | -1.66% | 1.03% | 1.07% |
| CNC(=O)c1cnc(Nc2ccc(N3CCN(C)CC3)cc2)nc1Nc1cccc(OC)c1 | 3.74% | 2.74% | 5.02% |
| Cc1sc2ncnc(Sc3nc4ccccc4[nH]3)c2c1C | 5.47% | 8.07% | 3.58% |
| CCNc1cc(C(=O)N[C@@H](Cc2ccccc2)[C@H](O)CNCCCc2ccc(OC)cc2)cc(N2CCCC2=O)c1 | 0.4% | 0.76% | 1.05% |
| CCCOc1cc(Cc2cnc(N)nc2N)cc(OC)c1OC | -1.05% | -1.9% | -0.03% |
| Cc1ccc(NC(=O)c2cc(Br)cc(N3CCC(N(C)C)CC3)c2)cc1F | 7.55% | 7.67% | 6.75% |
| CCCC(CNCc1ccc(Cl)c(C(F)(F)F)c1)CNc1nc2cnccc2[nH]1 (configuration not stated) | 13.5% | 11.9% | 8.76% |

| SMILES | inhibition [1] | inhibition [2] | inhibition [3] |
| --- | --- | --- | --- |
| CCc1cc2c(Sc3nnc(N)s3)ncnc2s1 | 2.44% | 0.05% | -5.69% |
| Cc1cc(=NN=Cc2ccccc2Cl)c2ccc(F)cc2[nH]1 | 6.47% | 6.14% | 3.93% |
| COc1ccccc1C(C)NCC(=O)Nc1cccc(C(=O)Nc2cccc(C(F)(F)F)c2)c1 (configuration not stated) | 3.9% | -0.5% | 4.16% |
| Cc1nc2sccn2c1C(=O)NCCc1ccccc1Cl | 0.29% | 1.15% | 1.69% |
| CC(C)CNc1nc(N)nc2ccc3c(ccn3CC(C)C)c12 | 1.7% | -0.47% | -0.02% |
| O=C(NC1CCN(Cc2ccccc2)CC1)c1cccc(-c2nc3ccc(Cl)cc3[nH]2)c1 | 1.15% | 2.61% | 2.94% |
| FC(F)(F)c1ccc2[nH]c(-c3ccc(-c4cccc(CNCc5cnn(-c6ccccc6)n5)c4)s3)nc2c1 | 2.87% | 3.4% | 2.46% |
| O=S(=O)(NCCN1CCCC1)c1cccc(-c2ccc(CNCc3ccccc3)cc2)c1 | 5.11% | 2.05% | 2.83% |
| CC(=O)Nc1ncc(C(=O)Nc2cccc(-c3ccc(-c4nc5cc(C(F)(F)F)ccc5[nH]4)s3)c2)s1 | 3.37% | 4.16% | 3.18% |
| Cc1c(Cl)cccc1S(=O)(=O)N1CCCCC(c2ccc(C(F)(F)F)cc2)=N1 | 0.39% | 3.08% | -0.52% |
| CCn1cc(C(=O)O)c(=O)c2cc(F)c(N3CCN(S(=O)(=O)c4ccc(N)cc4)CC3)cc21 | 0.77% | 0.41% | -4% |
| Nc1cc2c(C3CCN(CC4CCN(C(=O)/C=C/c5ccc(Cl)c(Cl)c5)CC4)CC3)c[nH]c2cn1 | 1.83% | 0.67% | -0.09% |
| COc1c(C)cc(I)cc1CNCCCNc1cc(=O)c2ccccc2[nH]1 | 0.43% | -0.66% | -0.84% |
| COc1ccc(-c2ccc(NC(=O)c3cccc(C#N)c3)cc2)cc1CN1CCCN(C)CC1 | 4.08% | 2.42% | -0.48% |
| COc1ccc(-c2ccc(NC(=O)c3cccc(C#N)c3)cc2)cc1CN1CCNCC1 | 9.28% | 5.74% | 4.28% |
| Nc1cc(C(F)(F)F)ccc1Cl | -1.56% | -2.13% | -2.26% |
| CCOC(=O)c1ccc(N=C2SC(=Cc3cc(Br)ccc3O)C(=O)N2C)cc1 | 3.33% | 1.81% | 3.81% |
